Compound activity: PubChem BioAssay, Broad Institute
In the library only some 3.9% were active in any assay of this set; here they are far more common.
esBAF inh = SWI/SNF esBAF complex inhibition. mouse ES cells, Bmi1-luciferase knock-in reporter, 24 h; 100% = twice the neutral-well signal. reporter increase, % at 12.5 µM. 350,000 tested, 2% active. AID 602393; in the data active means activation above about 40%; inconclusive means no clear call, values can overlap the other calls;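 further: a rise in the Bmi1 reporter signal indicates esBAF inhibition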
Wnt bcat act = Wnt/beta-catenin pathway activation; Wnt/beta-catenin reporter cell assay, activator, plate reader; 300,000 tested, 1.2% active; activation, % at 9.35 µM; in the data active means activation above about 30%, passing the limit was not always enough; inconclusive means no clear call, values can overlap the other calls
HSF1 activator = increases HSF-1 driven luciferase reporter signal; NIH3T3-HGL HSF-1 luciferase reporter, MG132, 8 h; 100% = twice DMSO control signal; activation, % at 9 µM; 300,000 tested, 1.7% active; AID 504408;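 active means mean replicate activation of at least 50% with a set share of replicates each reaching 50%; inconclusive means only one of those two conditions met; inactive means mean below 50% and too few replicates reaching it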
MITF act = activators of MITF-driven TRPM1 promoter activity in SK-MEL-5 cells; SK-MEL-5 TRPM1-promoter luciferase, 24 h; % of positive control, neutral wells = 0; activation, % at 12.5 µM; 300,000 tested, 0.75% active; AID 588334;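 active means mean activation of at least 80% with every replicate also reaching 80%; inconclusive means mean reaches 80% but some replicate falls short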
HSF1 inh = HSF1 inhibition; NIH3T3-HGL HSE-luciferase, MG132-induced, luminescence 8 h; stronger effect = lower value; activity change, negative = inhibition, % at 7.5 µM (by protocol); 300,000 tested, 0.77% active;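 active means more than half of replicate wells show activity change below -50%, luminescence cut by over half; inconclusive means some wells, but at most half, below -50%; inactive means no replicate well below -50%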;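 further: luciferase reports HSF-1 transcriptional activity via heat shock element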
Hits are given with their value; - = inactive; ? = inconclusive; . = not tested or not shown.

SMILES	esBAF inh	Wnt bcat act	HSF1 activator	MITF act	HSF1 inh
CSc1ccccc1OCc1cc(C(=O)NCc2cccc(C)n2)no1	78	-	-	96	-
COc1ccc(C)cc1S(=O)(=O)N1CCC(C(=O)NCCc2ccccc2)CC1	.	.	-	-	-
Cc1ccc2c(c1)c1c(n2CC(O)CN2CCC(C)CC2)CCCC1 (centres undefined)	-	-	-	-	-
O=C(CSc1nnc(SCc2ccc(Cl)cc2)s1)N/N=C/c1c(Cl)cccc1Cl	.	.	60.0	-	-
CO[C@H]1CN(C)C(=O)c2cc(NC(=O)Nc3ccccc3)ccc2OC[C@H](C)N(C(=O)CC2CC2)C[C@@H]1C	48	.	.	.	.
Cc1ccc(NC(=O)/C(C#N)=C/c2ccc(C)s2)c(C)c1	42	.	-	-	-
COc1ccc(OC)c(C(=O)NC2CCSc3ccccc32)c1 (centres undefined)	-	-	-	-	-
CCCn1c(COc2ccccc2OC)nc2ccccc21	-	-	-	-	-
CN1CCN(C(=O)C[C@H]2CC[C@@H]3[C@H](COC[C@@H](O)CN3C(=O)Nc3cc(Cl)cc(Cl)c3)O2)CC1	-	.	.	.	.
C[C@@H]1CCCCO[C@H](CN(C)Cc2ccc(Cl)c(Cl)c2)[C@@H](C)CN([C@H](C)CO)C(=O)c2cc(NS(C)(=O)=O)ccc2O1	-	.	.	.	.
Nc1ccc(-c2nnc(-c3ccc(N)cc3)o2)cc1	-	35	-	99	-
COc1cccc2c1C(=O)c1c(O)c3c(c(O)c1C2=O)CC(O)(C(=O)CO)CC3OC1CC(N(C)C)C(O)C(C)O1 (centres undefined)	.	-	.	.	.
O=C(c1cnccn1)N1CC[C@@H]2[C@@H](CO)Nc3ccc(-c4cccc(F)c4)cc3[C@@H]21	-	.	.	.	.
O=C(NC(=S)Nc1ccc(NC(=O)c2ccccc2)cc1)c1ccc(F)cc1	.	-	-	-	-
CC1=CC(=O)C(C(C)C)=C/C1=N/OS(=O)(=O)c1ccccc1	.	-	83.0	.	-
C[C@H]1CN([C@@H](C)CO)C(=O)c2cc(C#CCc3ccccc3)cnc2O[C@H]1CN(C)C(=O)C1CC1	-	.	.	.	.
Cc1nn(-c2ccccc2)c(Cl)c1/C=N/NC(N)=O	.	-	-	.	-
C=CCNC(=S)NNC(=O)COc1ccc(Br)cc1	.	-	-	-	-
COc1ccc2c(=O)c(C(=O)NCCc3ccccc3)c[nH]c2c1	55	-	-	-	-
O=C(Nc1ccccc1)Nc1cccc2cccnc12	85	.	-	.	-
C[C@@H]1CN([C@@H](C)CO)C(=O)Cc2cc(NS(C)(=O)=O)ccc2O[C@@H]1CN(C)Cc1ccc(C(F)(F)F)cc1	-	.	.	.	.
COc1ccc(NC(=S)NNC(=O)COc2ccc(Cl)cc2Cl)cc1	.	.	-	-	-
C[C@H](CO)N1C[C@H](C)[C@@H](CN(C)S(=O)(=O)c2cccs2)OCCCC[C@H](C)Oc2ccc(NC(=O)c3ccccc3)cc2C1=O	-	.	.	.	.
COc1ccc(N2C(=O)CC(NNc3ncc(Cl)cc3Cl)C2=O)cc1 (centres undefined)	.	-	-	-	-60
Nc1ccc(C2=Nc3cccc4cccc(c34)N2)cc1	-	-	73	-	-
SMILES	esBAF inh	Wnt bcat act	HSF1 activator	MITF act	HSF1 inh
S=C1NC(c2ccccc2)=NCN1c1ccccc1	58	42	-	.	-
O=C([C@H]1[C@H](CO)[C@H]2Cn3c(ccc(-c4cccnc4)c3=O)[C@H]2N1CC1CC1)N1CCCCC1	-	.	.	.	.
CO[C@H]1CN(C)C(=O)c2ccc(NC(=O)C3CCC3)cc2OC[C@H](C)N(C)C[C@H]1C	-	.	.	.	.
C[C@@H]1CN([C@H](C)CO)C(=O)c2cc(NC(=O)C3CC3)ccc2O[C@@H]1CN(C)S(=O)(=O)c1cccs1	-	.	.	.	.
O=C(C[C@H]1C[C@H]2c3cc(NC(=O)Nc4ccccc4)ccc3O[C@H]2[C@H](CO)O1)NC1CCCCC1	-	.	.	.	.
CCOC(=O)c1cnc2c(-c3ccccc3)cnn2c1N	-	38.4	52.7	-	-
Cc1ccc(/C(N)=N/OC(=O)CCc2ccccc2)cc1	59.6	-	-	-	-
CCCCn1cc(S(=O)(=O)c2ccccc2)c(=O)c2cc(C)ccc21	-	-	-	-	-74
NC(=O)c1ccsc1NC(=O)c1cccs1	47	-	-	-	-
COc1ccccc1C(=O)COC(=O)c1cccs1	80.9	-	.	-	.
C[C@@H]1CN([C@H](C)CO)C(=O)c2cc(NS(C)(=O)=O)ccc2O[C@@H](C)CCCCO[C@@H]1CN(C)CC1CCCCC1	-	.	.	.	.
CO[C@@H]1CN(C)C(=O)c2ccc(NS(C)(=O)=O)cc2OC[C@@H](C)N(C(=O)C2CCC2)C[C@H]1C	-	.	.	.	.
CC(C)Oc1ccc(C2CC(=O)N(c3ccc(C(=O)O)cc3)C2=O)cc1 (centres undefined)	-	-	-	-	-
COc1cccc(C(=O)COC(=O)c2cccs2)c1	-	39.3	-	-	-
CCN(CC)c1ccc2cc(-c3nc4ccccc4[nH]3)c(=O)oc2c1	-	.	-	-	-
CNC(=S)N/N=C/c1ccc(C(C)C)cc1	59	.	-	-	-
COc1ccc(C2CC(C)(c3ccc(OC)cc3)Nc3ccccc3N2)cc1 (centres undefined)	?	49	58	.	-
Cc1ccc(OCc2nc(-c3ccccc3)no2)c(C)c1	64	.	109	-	-
CCOc1ccc(N2C(=O)CC(Sc3nc(CC(C)C)ccc3C#N)C2=O)cc1 (centres undefined)	.	-	.	-	.
COCc1cc(=O)[nH]c(Nc2nc3ccccc3o2)n1	50	-	84	-	-
O=C(C[C@H]1C=C[C@H](NC(=O)C2CCOCC2)[C@H](CO)O1)Nc1ccc(-c2ccccc2)cc1	-	.	.	.	.
CC(C)Cc1cc(C(=O)NCc2cccs2)no1	65	?	-	-	-
CO[C@@H]1CN(C)C(=O)c2cc(NC(=O)Nc3cccc(F)c3)ccc2OC[C@H](C)N(C(C)=O)C[C@H]1C	-	.	.	.	.
COC(=O)CNC(=O)Cn1nc(C)c([N+](=O)[O-])c1C	.	38	-	-	-
N#CCCN1CCN(C(=S)c2ccc(-c3ccc(Cl)c(Cl)c3)o2)CC1	46	.	100	-	-
SMILES	esBAF inh	Wnt bcat act	HSF1 activator	MITF act	HSF1 inh
Oc1c(C2=NCCNC(C(F)(F)F)=C2)ccc2ccccc12	.	-	81	87	-
Cc1ccc(C(=O)/C=C/Nc2ccc([N+](=O)[O-])cc2Br)cc1	?	-	-	87	-
CCCOc1ccc(CSc2nc3ccccc3[nH]2)cc1	-	.	-	-	-
COc1ccccc1-n1nnnc1SCC(=O)NCC1CCCO1 (centres undefined)	.	-	-	-	-
CCC(=O)NC[C@@H]1[C@@H](c2ccc(-c3cccc(F)c3)cc2)[C@H](CO)N1C(=O)CC	-	.	.	.	.
CCN(CC)c1ccc2cc(-c3nnc(-c4ccccc4)o3)c(=O)oc2c1	46	.	-	-	-
CCNc1nc(N)nc(Oc2ccc(C(=O)OC)cc2)n1	?	-	-	87	-
Nc1nc2ccc(Cl)cc2[nH]1	.	-	.	-	.
